Sampled rows, rich in hits. Any-hit rate of the full collection: about 4%.
ERAP1 inh = ERAP1 (human) enzyme inhibition; inhibition, % at 10.7 µM; Q9NZ08; recombinant ERAP1, Leu-AMC fluorescence, 60 min; hit rate 0.15% among 340,000;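 active = mean replicate inhibition of at least 30%, or all replicates individually reaching that 30% level; inactive = mean below 30% and not every replicate reaching it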
MLL AF4-AF9 inh = blocks AF4 peptide binding to human AF9; inhibition, % at 10 µM; hit rate 0.47% among 350,000; AlphaScreen, biotin-AF4 peptide binding to FLAG-AF9;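 active = every replicate reaching a set inhibition limit, whatever the replicate mean, cut at about 25% in these data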
RAD52 inh = RAD52 (human) annealing inhibition | recombinant RAD52 DNA annealing, FRET fluorescence | inhibition, % at 18.7 µM | hit rate 0.46% among 360,000 | AID 651710 | P43351;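 active = every replicate showing at least 50% inhibition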
DENV2 CPE = DENV2-induced cell death inhibition | DENV2-infected cells, cytopathic effect rescue, plate reader | CPE inhibition, % at 9.99 µM | hit rate 1.7% among 350,000; in the data active = CPE inhibition above about 20%, passing the limit was not always enough; tested in BHK-21 cells
FGF22 binding = binders of recombinant human FGF22 by thermal shift. Q9HCT0. SYPRO orange fluorescence; percent of sucrose octasulfate shift, DMSO zero. activity (Tm shift, normalised), % at 9.99 µM. hit rate 1.5% among 340,000. AID 651658;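 active = mean Tm shift, scaled 0 neutral to 100 positive control, at about 1.3% or above, every replicate too, limit read from the data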
Target sequence (Q9HCT0 whole entry, looked up): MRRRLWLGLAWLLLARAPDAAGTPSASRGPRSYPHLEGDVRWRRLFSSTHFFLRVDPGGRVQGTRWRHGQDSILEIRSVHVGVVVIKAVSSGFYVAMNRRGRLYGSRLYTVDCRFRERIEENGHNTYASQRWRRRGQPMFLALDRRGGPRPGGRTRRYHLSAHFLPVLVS
Each line names hits and unclear results; the compound was inactive in the other large screens; ! = not active in a repeat.

Cc1cc(C=O)c(C)n1-c1ccc(Cl)c(C(=O)O)c1	ERAP1 inh 31.7
CCC(=O)N(C)C[C@H]1Oc2cc(-c3cncnc3)ccc2S(=O)(=O)N([C@@H](C)CO)C[C@H]1C	none (no result: FGF22 binding)
O=C(CCCN1C(=O)c2cccc3cccc(c23)C1=O)N1CCN(c2ccc(F)cc2)CC1	none
COc1cccc(NC(=O)C[C@H]2CC[C@@H]3[C@@H](COc4ccc(NC(=O)C5CCCCC5)cc4C(=O)N3C)O2)c1	DENV2 CPE 33
CN1c2ccc(C3=CCCCC3)cc2[C@@H]2[C@@H](CCN2C(=O)C2CC2)[C@H]1CO	none (no result: FGF22 binding)
CCN(CC)C(=O)C1=C(C)N(Cc2ccccc2)C(=O)C(CC(=O)NCc2cccs2)C1 (stereo not given)	FGF22 binding 44
CS(=O)(=O)Nc1nnc(SCC(=O)Nc2cccc([N+](=O)[O-])c2)s1	FGF22 binding 43
Cc1ccc(-c2n[nH]c(S(C)(=O)=O)c2C#N)cc1	none (no result: MLL AF4-AF9 inh)
COC(=O)c1sccc1NC(=O)C1CC(C)=C(C)CC1C(=O)O (stereo not given)	MLL AF4-AF9 inh 30
O=C(C[C@H]1C[C@@H]2c3cc(NC(=O)CC4CC4)ccc3O[C@@H]2[C@H](CO)O1)NCc1ccccc1	DENV2 CPE 98
COc1cccc(-c2ccc3n(c2=O)C[C@H]2[C@H](CO)[C@@H](C(=O)N(C)C)[C@@H]3N2Cc2cncnc2)c1	none
COc1ccc(NC(=O)N[C@H]2C=C[C@H](CC(=O)NC3CCC3)O[C@H]2CO)cc1	none
COc1ccc(C2CCc3cc4c(cc3C2=NO)OCO4)cc1OC (stereo not given)	FGF22 binding 42.9
OC[C@@H]1[C@H](c2ccccc2)C2(CN(Cc3nccs3)C2)N1Cc1cccnc1	none
COc1cccc(-c2ccc([C@@H]3[C@H]4CN(C(=O)c5ccncc5)CC(=O)N4[C@H]3CO)cc2)c1	none (no result: FGF22 binding)
COc1ccc(NC(=O)Nc2ccc3c(c2)C(=O)N([C@@H](C)CO)C[C@H](C)[C@H](CN(C)Cc2ccccc2)OCCCC[C@H](C)O3)cc1	RAD52 inh 56.8
CO[C@H]1CN(C)C(=O)c2ccc(NC(=O)NC(C)C)cc2OC[C@@H](C)N(C(=O)NC(C)C)C[C@H]1C	none
CC(=O)c1c(C)[nH]c(C(=O)OCC(=O)N(C)c2c(N)n(Cc3ccccc3)c(=O)[nH]c2=O)c1C	DENV2 CPE 143
O=C(C1=C[C@H](C2CC2)C[C@H](OCCCCO)O1)N1CCN(Cc2ccc3c(c2)OCO3)CC1	none
C[C@H](NC(=O)C1CCN(S(=O)(=O)c2ccccc2)CC1)C(=O)NC1CC1	FGF22 binding 43
COc1cc(Br)cc(/C=N/NC(=O)Cc2ccccc2)c1O	MLL AF4-AF9 inh 79
Cc1noc(C)c1S(=O)(=O)Nc1ccc2c(c1)C(=O)N([C@H](C)CO)C[C@@H](C)[C@H](CN(C)C(=O)Nc1ccccc1)OCCCC[C@@H](C)O2	none
CCCCCc1ccc(-c2cn(CCCOCc3ccccc3)nn2)cc1	FGF22 binding 4.2 (no result: DENV2 CPE)
CCCNC(=O)N1CCC2(CC1)CN(C(=O)NC1CCCC1)[C@@H](CO)c1[nH]c3cc(OC)ccc3c12	none
Cc1ccc(S(=O)(=O)N(CC(=O)NC2CC2)c2ccc(C)c(Cl)c2)cc1	none
CCCNC(=O)C[C@H]1CC[C@H]2[C@@H](COC[C@H](O)CN2C(=O)Nc2ccccc2OC)O1	DENV2 CPE 20.9
C/C=C/c1ccc(C2[C@H]3CNC[C@@H]2N3C(=O)NCCC)cc1 (stereo not given in full)	DENV2 CPE 25! (no result: FGF22 binding)
COc1nc(-c2cccc([N+](=O)[O-])c2)nc2ccccc12	none (no result: ERAP1 inh)
CC1NC(=S)N(C2CCCCC2)C1=O (stereo not given)	FGF22 binding 43
O=C(NC[C@@H]1CC[C@@H]2[C@@H](CN2C(=O)NC2CCCC2)O1)c1ccc2c(c1)OCO2	RAD52 inh 111.9 (no result: FGF22 binding)
Cc1ccc(S(=O)(=O)N2CCN(C(=O)C(O)c3ccccc3)CC2)cc1 (stereo not given)	DENV2 CPE 37.3 (no result: MLL AF4-AF9 inh)
CCOc1[nH]n(-c2ccccc2)c(=O)c1C=Nc1ccc(F)cc1F	none
O=C(C(=O)c1cccnc1)c1cccnc1	none
CCCC(=O)N1CC2(CCN(C(=O)NC(C)C)CC2)c2c([nH]c3cc(OC)ccc23)[C@@H]1CO	none
